Experimental data published in the supplement of paper PMC6555819.

Key:
Assay in all cases: PBM binding z-score (relative to random genomic background probes); higher = stronger binding; sequences stand for … in GC…GCGATTGACAGCGTAGAATGAAGG
[1] = test system: FXR:RXRa (NR concentration 270 nM, RXRa partner concentration 90 nM)
Outline: (§1)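 Regression normalization was applied to scanned fluorescence from custom Agilent 4×180K protein-binding microarrays. Before scanning, arrays were incubated 1 h with ligand-free nuclear receptor dimers, and binding was detected with antibodies against each partner (one per run). Binding z-scores use the random background probes as reference.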

[2] = test system: LXRa:RXRa (NR concentration 270 nM, RXRa partner concentration 90 nM)
Outline: as §1

[3] = test system: LXRa homodimer (NR concentration 270 nM)
Outline: as §1

[4] = test system: LXRb:RXRa (NR concentration 270 nM, RXRa partner concentration 90 nM)
Outline: as §1

[5] = test system: LXRb homodimer (NR concentration 270 nM)
Outline: as §1

[6] = test system: PPARa:RXRa (NR concentration 270 nM, RXRa partner concentration 90 nM)
Outline: as §1

[7] = test system: PPARg:RXRa (NR concentration 180 nM, RXRa partner concentration 90 nM)
Outline: as §1

[8] = test system: PPARg:RXRa 270nM:90nM, anti-RXR (NR concentration 270 nM, RXRa partner concentration 90 nM)
Outline: as §1

[9] = test system: PPARg:RXRa 30nM:10nM, anti-RXR (NR concentration 30 nM, RXRa partner concentration 10 nM)
Outline: as §1

[10] = test system: PPARg:RXRa 90nM:30nM, anti-RXR (NR concentration 90 nM, RXRa partner concentration 30 nM)
Outline: as §1

[11] = test system: PPARg:RXRa DBDmut IVT, anti-RXR (DBD mutation: RXRa K156A/R161A, NR concentration 270 nM, RXRa partner concentration 90 nM)
Outline: as §1

[12] = test system: PPARg:RXRa IVT, anti-PPARg (NR concentration 270 nM, RXRa partner concentration 90 nM)
Outline: as §1

[13] = test system: PPARg DBDmut:RXRa IVT, anti-PPARg (DBD mutation: PPARg1 K132A/R137A, NR concentration 270 nM, RXRa partner concentration 90 nM)
Outline: as §1

[14] = test system: PPARg DBDmut IVT, anti-PPARg (DBD mutation: PPARg1 K132A/R137A, NR concentration 270 nM)
Outline: as §1

[15] = test system: PPARg homodimer (NR concentration 180 nM)
Outline: as §1

[16] = test system: PXR:RXRa (NR concentration 270 nM, RXRa partner concentration 90 nM)
Outline: as §1

[17] = test system: PXR homodimer (NR concentration 270 nM)
Outline: as §1

[18] = test system: RARa:RXR (NR concentration 270 nM, RXRa partner concentration 90 nM)
Outline: as §1

[19] = test system: RARa homodimer (NR concentration 270 nM)
Outline: as §1

[20] = test system: RARb:RXRa (NR concentration 270 nM, RXRa partner concentration 90 nM)
Outline: as §1

Row | Sequence | PBM binding z-score [1] | PBM binding z-score [2] | PBM binding z-score [3] | PBM binding z-score [4] | PBM binding z-score [5] | PBM binding z-score [6] | PBM binding z-score [7] | PBM binding z-score [8] | PBM binding z-score [9] | PBM binding z-score [10] | PBM binding z-score [11] | PBM binding z-score [12] | PBM binding z-score [13] | PBM binding z-score [14] | PBM binding z-score [15] | PBM binding z-score [16] | PBM binding z-score [17] | PBM binding z-score [18] | PBM binding z-score [19] | PBM binding z-score [20]
1 | CCTACTGGGCCACGAAACGTCATTGATTCAGTGA | -0.574 | -0.675 | -0.582 | -0.896 | -0.886 | 0.486 | 1.59 | 1.19 | -0.214 | 0.157 | 5.46 | 4.94 | 0.954 | 0.628 | -0.288 | -0.903 | -0.805 | -0.908 | -0.363 | 0.0906
2 | CCTATTGGGCCAAAAAGGTCATTGATGCCGATAA | 3.69 | 4.37 | 2.45 | 4.04 | 0.266 | 4.6 | 2.25 | 3.39 | 0.941 | 2.81 | 1.89 | 2.64 | 0.177 | -0.558 | 2.26 | 4.74 | 2.45 | 4.98 | 1.26 | 3.79
3 | TAGCCTAGGTCATGGGCCCGTATACCACGCGAAC | 4.69 | 3.5 | 0.466 | 2.77 | -0.0336 | 4 | 3.44 | 3.32 | 0.723 | 2.09 | 1.21 | 3.21 | -0.0541 | -0.484 | 1.07 | 1.92 | -0.637 | 2.86 | 0.106 | 3.81
4 | CGAACTAGGTCCTCCAGGACAGTGAATACATTGA | -0.16 | -0.319 | -0.274 | -0.492 | -0.593 | 0.0563 | 0.755 | 0.537 | -0.117 | 0.278 | 3.46 | 2.42 | 0.246 | -0.00333 | -0.188 | -0.555 | -0.316 | -0.262 | -0.913 | -0.0568
5 | ATACCAAGGTGATCGTGTGGTCGTTGATACTAAC | 0.493 | 0.0735 | -0.0332 | 0.23 | -0.176 | 0.206 | 0.285 | 0.406 | -0.115 | -0.212 | 0.658 | 0.953 | 0.0763 | 0.561 | 0.519 | 0.0212 | -0.0663 | 0.0038 | 0.00751 | 0.737
6 | TCATATAGGTAAAAGATGAAAGTCGGTGTGGTAA | 0.736 | 1.17 | -0.031 | 1.03 | 0.134 | 2.6 | 3.49 | 4.9 | 5.17 | 5.29 | 4 | 2.54 | 1.07 | 0.573 | 0.893 | 0.672 | 0.283 | 1.08 | 1.1 | 0.338
7 | GGAGACAGGTGAAACGCAGGTAACTCAGGGTGGC | 0.0373 | 0.224 | -0.296 | -0.0924 | -0.712 | 1.03 | 0.617 | 0.0474 | -0.768 | -0.000912 | 0.957 | 0.901 | -1.26 | -0.98 | -0.102 | -0.298 | -0.332 | 0.137 | -0.68 | 0.904
8 | TCATACAGGTGAAGGTAACTCAGGTACGCAGTCG | 1.02 | 2.17 | 0.186 | 1.18 | 0.221 | 1.68 | 1.3 | 2.39 | 3.72 | 3.04 | 3.17 | 2.45 | 0.347 | 1.84 | 1.14 | 0.814 | 0.508 | 1.31 | 0.817 | 1.26
9 | TAGCCTAGGTCATTGGGCCACTATAGTACGCATC | 4.39 | 3.9 | 1.1 | 3.05 | 0.679 | 3.99 | 4.65 | 4.12 | 1.41 | 3.18 | 3.5 | 4.5 | 0.0417 | -0.0772 | 0.995 | 1.63 | -0.211 | 2.14 | -0.101 | 3.49
10 | CCTGCTAGGTCAATAGTCAGCTAAAGCAGCTCGC | 2.43 | 1.66 | -0.401 | 0.931 | 0.148 | 2.28 | 2.33 | 2.95 | 0.219 | 1.9 | 3.97 | 3.08 | -0.361 | -0.649 | 0.586 | 0.324 | -0.908 | 0.911 | -1.08 | 3.45
11 | AGTCAAAGTTCCCTAGGTAACGTAAGATTCAGCT | -0.33 | -0.385 | -0.0977 | -0.4 | -0.222 | -0.259 | 0.281 | 0.455 | 0.0394 | -0.0115 | -0.23 | 0.612 | -0.729 | 0.358 | -0.325 | 0.00195 | -0.697 | -0.125 | -0.463 | 0.687
12 | AGAATGAGGTTATACGTAGTTCAGGGAAGAAAGT | 2.23 | 3.06 | 0.289 | 1.93 | -0.31 | 3.55 | 1.85 | 2.29 | 0.654 | 1.49 | 3.46 | 2.53 | 1.03 | 0.605 | 0.814 | 3.07 | 0.774 | 2.66 | 0.46 | 1.96
13 | TCTCGGAGGACACGAAAGGTCGGAGCTCGACATC | 1.02 | 1.14 | -0.0519 | 0.48 | -0.636 | 1.51 | 0.269 | 1.36 | 1.93 | 1.73 | 1.24 | 0.486 | -0.405 | -0.523 | 0.582 | 1.38 | -0.652 | 1.61 | -0.809 | 2.56
14 | CCTCGGAGGACAAAAGGTCAGAGCTGTCCGCTTT | 3.66 | 4.52 | 2 | 3.34 | -0.114 | 3.96 | 1.65 | 3.76 | 1.1 | 3.22 | 1.07 | 1.62 | -0.684 | -1.47 | 4.04 | 3.72 | 0.0706 | 4.59 | 0.836 | 4.61
15 | TCGAGCAGGTTACCAATGGGGCATTCAGCTTTCT | 0.00101 | 1.37 | -0.694 | 0.999 | -1 | 0.887 | -0.242 | 0.245 | 0.211 | 0.322 | 0.467 | 0.239 | -1.51 | -1.13 | -0.591 | 0.0251 | -0.765 | 0.475 | -1.05 | 1.07
16 | TCATATAGGTAAACAGGTGAATGTCCGTAAGTTA | 0.832 | 1.18 | 1.02 | 0.963 | 0.0472 | 2.02 | 2.31 | 3.18 | 3.86 | 3.58 | 4.88 | 4.45 | 1.34 | 1.04 | 1.16 | 0.702 | 0.0773 | 1.09 | 0.858 | 0.708
17 | CCTACTGGGCCATCAGGTCATAGATATCAACGTT | 1.22 | 0.89 | 0.812 | 1.18 | -0.323 | 2.72 | 3.22 | 3.9 | 1.86 | 3.15 | 4.5 | 5.08 | 0.923 | -0.119 | 1.49 | 1.15 | 0.269 | 1.87 | 0.283 | 1.99
18 | ATCTCTATGTAACCAAGTTCAGTGAATGCCGAAC | 0.239 | 0.344 | 0.727 | 0.489 | 0.572 | 0.351 | 0.288 | 0.822 | 0.337 | 0.387 | -0.0629 | 0.707 | 0.85 | 1.12 | 0.121 | 1.66 | 1.51 | 0.419 | 0.407 | 0.755
19 | CTCGAAAGGTCGGTTGAGGTGAGTGTACGGATAA | 2.54 | 2.08 | -0.0781 | 1.51 | -0.0633 | 2.67 | 0.33 | 1.27 | 0.405 | 0.48 | 0.169 | 1.3 | 0.72 | -0.675 | 1.07 | 3.54 | 0.527 | 3.02 | 0.735 | 3.07
